Source: PubChem (National Center for Advancing Translational Sciences (NCATS))
S2 tox: Viability Counterscreen for Primary qHTS for Inhibitors of ATXN expression; S2 cells (HEK-293 line with an ATXN2-luciferase reporter) viability, CellTiter-Fluor protease fluorescence, 24 h; Potency, µM (top dose mostly 56.7 µM), most hits filed as cytotoxic; 400,000 tested, 0.49% active; also: potency is read from the fitted curve at half-maximal effect; nearly all actives have a fitted effect of over 40% in size
IL1B secr inh: qHTS for Inhibitors of Inflammasome Signaling: IL-1-beta AlphaLISA Primary Screen; THP-1 LPS/ATP IL-1B secretion, AlphaLISA, 16 h; active compounds read low; activity change, % at 57.5 µM; 360,000 tested, 4.7% active; in the data active = activity change below about -50%; inconclusive = mostly about -30% to -49%; also: % is scaled to controls: 0 for no effect and ±100 for the full control effect
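THP-1 cells pretreated 1 hr with compounds (up to 57.5 uM final), then stimulated with LPS (250 ng/mL final) plus ATP (1.25 mM final); secreted IL-1B measured by AlphaLISA after 16 hr, decreased signal indicating inhibition.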
USP1 inh: Inhibitors of USP1/UAF1: Primary Screen. Ubiquitin carboxyl-terminal hydrolase 1 (Homo sapiens), O94782. recombinant USP1/UAF1, Ub-Rhodamine cleavage fluorescence. Potency, µM (highest dose often 57.1 µM), for the others: at the top dose activity change, negative = inhibition, hits mostly inhibitors. 390,000 tested, 0.23% active; also: potency is read from the fitted curve at half-maximal effect; % is scaled to controls: 0 for no effect and ±100 for the full control effect; nearly all actives have a fitted effect of over 60% in size
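Step one: compound is pinned into 1nM USP1/UAF1 in HEPES pH 7.8 buffer with TCEP. Step two: 15 min room-temperature incubation. Step three: Ub-Rho (150nM final) starts cleavage, tracked by fluorescence over six one-minute reads.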
ATXN2 expr inh: Primary qHTS for Inhibitors of ATXN expression | HEK-293 ATXN2-luciferase reporter, luminescence, 24 h | Potency, µM (highest dose often 57 µM), inactives show at the highest dose activity change, negative = inhibition, usual class: inhibitors | 360,000 tested, 0.72% active | AID 1745845, 2022; also: potency is read from the fitted curve at half-maximal effect; % is scaled to controls: 0 for no effect and ±100 for the full control effect; nearly all actives have a fitted effect of over 55% in size
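ATXN2-luciferase reporter cells (luciferase flanked by upstream and downstream ATXN2 gene portions) were treated 24 h at 37 °C with compounds at up to 57 uM. SteadyGlo luminescence gave expression; GF-AFC fluorescence gave viability.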
USP2a inh: qHTS Assay for Inhibitors of Ubiquitin-specific Protease USP2a Using CHOP2 as the Reporter; Ubiquitin carboxyl-terminal hydrolase 2 (Homo sapiens), O75604; USP2 core, Ub-CHOP2 coupled fluorogenic reporter, 485/531; Potency, µM (series often up to 38.3 µM), inactives show at the top dose activity change, negative = inhibition, most hits filed as inhibitors; 330,000 tested, 0.01% active; AID 463254, 2010;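 also: potency is read from the fitted curve at half-maximal effect; plate controls were DMSO wells for no effect and full inhibition by NEM control for full effect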
Target sequence (O75604 whole entry, looked up): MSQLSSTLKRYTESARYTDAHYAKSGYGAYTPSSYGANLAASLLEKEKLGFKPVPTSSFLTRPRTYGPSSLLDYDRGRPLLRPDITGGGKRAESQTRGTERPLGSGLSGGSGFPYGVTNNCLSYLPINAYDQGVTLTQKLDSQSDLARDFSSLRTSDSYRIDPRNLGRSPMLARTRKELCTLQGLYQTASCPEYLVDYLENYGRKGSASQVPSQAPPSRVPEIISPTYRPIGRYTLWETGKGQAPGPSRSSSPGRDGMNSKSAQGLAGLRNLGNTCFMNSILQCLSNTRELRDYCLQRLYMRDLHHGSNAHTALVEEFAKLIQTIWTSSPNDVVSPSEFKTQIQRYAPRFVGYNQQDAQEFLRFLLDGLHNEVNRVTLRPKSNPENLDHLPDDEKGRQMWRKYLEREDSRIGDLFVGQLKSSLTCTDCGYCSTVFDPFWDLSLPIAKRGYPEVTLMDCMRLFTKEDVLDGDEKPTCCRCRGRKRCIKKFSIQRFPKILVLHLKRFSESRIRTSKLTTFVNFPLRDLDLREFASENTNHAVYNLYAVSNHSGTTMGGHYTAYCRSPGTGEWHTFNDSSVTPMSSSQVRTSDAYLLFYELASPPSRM
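Cell-free coupled assay: 10nM USP2 core preincubated 30min RT with compound in Tris-HCl pH 8.0/CaCl2/CHAPS buffer, then 25nM Ub-CHOP2 and 25nM reporter substrate; fluorescence (Ex 485/Em 531) read after 60min RT, normalized to NEM inhibition, concentration-response curves fitted.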
* marks the source's active call; other numbers are inactive results; i = inactive; u = inconclusive; x = not tested or not shown; [ ] = dose if it differs, or a comment. In the library only some 4.8% were active in any assay of this set; here they are far more common. Unless noted, calls follow the shape of the dose curve; as a rule, active = well fitted curve in the direction sought with a large enough effect; inconclusive = small, poorly fitted or top-dose-only effect, or another doubt; inactive = no such curve, though single readings can be large; an effect the other way counts as inactive or inconclusive.

SMILES	S2 tox	IL1B secr inh	USP1 inh	ATXN2 expr inh	USP2a inh
CCCc1nc2cccnc2n1C1CCN(C(=O)CC2NC(=O)c3ccccc32)CC1 (centres undefined)	i	x	x	x	x
C=CC[C@@H](Cc1ccc(F)cc1)C(=O)OC[C@@H]1CCCN1C(=O)[C@H](CC=C)CC(=O)N[C@H](CO)Cc1ccccc1	x	-70*	u	u	1%
O=C(/C=C/c1ccccc1)N(Cc1cccc(Cl)c1)C1CCS(=O)(=O)C1 (centres undefined)	i	-23	-7%	-2%	0%
S=c1[nH]nc(Nc2cccc3ccccc23)s1	i	12	5%	24%	1%
C=CCOc1ccc(Br)cc1CNCCO	i	-55*	-15%	-8%	2%
O=C1CC(c2ccccc2)Oc2ccccc21 (centres undefined)	i	u	3%	27%	x
CCN1C(=O)C(c2ccc(O)cc2)(c2ccc(O)cc2)c2ccccc21	i	-94*	-1%	0%	2%
CCc1ccc2oc(C(=O)NCC(c3ccc(Cl)cc3)N3CCOCC3)c(C)c2c1 (centres undefined)	u	x	-33%	-18%	x
COc1cc(C2Nc3cccc4cccc(c34)N2)ccc1O	u	-83*	u	-6%	-2%
Oc1ccccc1/C=N/Nc1nccnc1Cl	u	111	-11%	u	4%
Nc1c(C(=O)NCCN2CCOCC2)c2nc3ccccc3nc2n1CCc1ccccc1	x	-59*	-15%	u	-10%
CCCOc1ccc(/C=N/Nc2cccc([N+](=O)[O-])c2)c(O)c1	x	-96*	-16%	28%	-3%
O=C(/C(=C/O)N=Nc1ccccc1Cl)c1ccccc1	u	-99*	-19%	u	-1%
COc1cccc(-c2cnc3c(NC(C)=O)cc(-c4ccc(OC)c(OC)c4)cn23)c1	u	u	x	-4%	x
c1ccc2c(CCC3CCNCC3)c[nH]c2c1	i	x	x	x	x
COc1ccc(C(=O)Nc2c(-c3cccs3)c(=O)c3ccccc3n2C)cc1	u	-82*	-11%	-16%	-1%
O=C(CSC1=NCCN1)NC12CC3CC(CC(C3)C1)C2	i	-100*	-14%	-14%	0%
O=C(Nc1ccnn1C1CCN(Cc2cccc(OCCO)c2)CC1)C1CC1	i	14	-2%	0%	1%
COc1ccc(Nc2nc(-c3cc4cccc(OC)c4oc3=O)cs2)cc1	i	12	-14%	13%	-2%
O=S(=O)(c1ccc2ccccc2c1)N1CCN(C(=S)Nc2ccc(F)cc2)CC1	i	0	-22%	-20%	-10%
Cc1c(C(=O)NCCSCc2ccccc2)cccc1[N+](=O)[O-]	i	-57*	5%	-11%[11.3 µM]	-1%
Fc1ccc(Nc2c3c(nc4ccccc24)CCC3)cc1	u	-96*	u	-23%[11.3 µM]	3%
COc1ccc(C2=NN(C(C)=O)C(c3cn(-c4ccccc4)nc3-c3cccs3)C2)cc1 (centres undefined)	i	x	-6%	-17%	x
O=C(NCCO)c1cn(C2CCCN(Cc3cccc(C(F)(F)F)c3)C2)nn1 (centres undefined)	i	x	x	x	x
CN(C)CCCOC1(Cc2ccccc2)CCCCCC1	i	x	x	-8%	x
O=C(C[C@H]1C[C@H](C(=O)N2CCCCC2)[C@@]2(CCc3ccccc3)c3[nH]c4ccc(Cl)cc4c3CCN2C1=O)NCCCn1ccnc1	x	-58*	u	u	3%
